Assay outcomes as filed in PubChem.
gsp ag: agonists of gsp mutant (McCune-Albright syndrome); gsp mutant cells, cAMP HTRF, 30 min; Potency, µM (highest dose often 76.9 µM), without a hit: top-dose activation (cAMP increase), actives largely listed as activators; AID 624287; 0.13% of 340,000 active; active means well fitted activation curve with a large enough effect; inconclusive means small, poorly fitted or top-dose-only effect, or another doubt; inactive means no such curve, though single readings can be large or run the other way; cell line not stated here;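 further: phosphodiesterase inhibitor Ro 20-1724 added with compounds to block cAMP breakdown; nearly all actives have a fitted effect of over 60% in size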
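Cells in DMEM/10% FBS with G418 were pretreated with compounds in DMSO plus […] (300 uM stock) for 30 min at 37C. cAMP was measured by HTRF (cAMP-d2 plus anti-cAMP antibody-K) after 30 min at room temperature.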
Rango dissoc inh: inhibitors of RanGTP-induced Rango-importin beta complex dissociation | Potency, µM (top dose mostly 46.1 µM), for the others: at the highest dose activity change, negative = inhibition | Biochemical FRET Rango-importin beta, RanGTP-induced dissociation | 0.071% of 340,000 active | O95149+P62826; further: % of control where 0% means no effect; nearly all actives have a fitted effect of over 45% in size
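Rango (0.1 uM)–importin beta (0.25 uM) complex; RanGTP-RCC1 trigger; 45 min RT; CFP/YFP FRET read.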
gsp antag: antagonizes gsp, the McCune-Albright syndrome mutation; 0.4% of 340,000 active; AID 624288; gsp-mutant cells, cAMP HTRF, 30 min; Potency, µM (highest dose often 76.9 µM), inactives show top-dose activity change, negative = inhibition, most hits filed as inhibitors; calls by dose curve; cell line not stated here;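 further: intracellular cAMP measured with PDE inhibitor Ro 20-1724 present during compound exposure; on the % scale 0 is the no-effect control and ±100 the full control effect; nearly all actives have a fitted effect of over 65% in size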
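Cells, 2000/well, grown 16–24 h in DMEM 10% FBS with 0.5 mg/ml G418, then compounds plus […] (300 uM addition stock), 30 min at 37C. cAMP read by HTRF (cAMP-d2 and anti-cAMP antibody-K in lysis buffer) after 30 min RT.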
Rango-impB inh: prevents formation of the Rango-importin beta complex. Potency, µM (series often up to 92.2 µM), for inactives: at the top dose inhibition of complex formation. 0.031% of 340,000 active. Rango CFP/YFP FRET sensor + importin beta, 45 min;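 further: 0% = DMSO wells and 100% = buffer wells lacking importin beta; nearly all actives have a fitted effect of over 15% in size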
Target sequence (Q14974 whole entry, looked up): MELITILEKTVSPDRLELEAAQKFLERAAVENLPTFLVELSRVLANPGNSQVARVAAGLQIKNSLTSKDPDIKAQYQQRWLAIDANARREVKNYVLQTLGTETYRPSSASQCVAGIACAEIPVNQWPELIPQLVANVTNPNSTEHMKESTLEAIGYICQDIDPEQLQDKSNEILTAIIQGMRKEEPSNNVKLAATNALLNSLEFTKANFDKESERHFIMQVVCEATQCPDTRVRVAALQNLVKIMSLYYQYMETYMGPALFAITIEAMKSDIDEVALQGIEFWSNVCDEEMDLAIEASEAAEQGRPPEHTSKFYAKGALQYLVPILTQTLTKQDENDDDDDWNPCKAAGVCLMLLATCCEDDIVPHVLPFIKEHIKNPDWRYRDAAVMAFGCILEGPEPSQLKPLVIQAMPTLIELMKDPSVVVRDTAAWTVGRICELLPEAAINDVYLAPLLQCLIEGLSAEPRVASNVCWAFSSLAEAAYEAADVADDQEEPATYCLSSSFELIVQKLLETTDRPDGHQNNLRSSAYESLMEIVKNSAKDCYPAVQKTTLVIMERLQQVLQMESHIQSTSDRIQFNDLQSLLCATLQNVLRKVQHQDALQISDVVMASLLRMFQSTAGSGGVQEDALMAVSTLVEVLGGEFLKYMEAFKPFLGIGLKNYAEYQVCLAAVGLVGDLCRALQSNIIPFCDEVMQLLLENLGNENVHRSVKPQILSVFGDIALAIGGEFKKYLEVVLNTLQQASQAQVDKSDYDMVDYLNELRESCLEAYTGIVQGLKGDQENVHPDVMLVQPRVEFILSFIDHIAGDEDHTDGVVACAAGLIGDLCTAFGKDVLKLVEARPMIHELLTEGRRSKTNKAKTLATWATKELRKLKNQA
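Inhibition scored from the CFP 486 nm/YFP 530 nm FRET ratio 45 min after adding 0.125 microM importin beta to 50 nM Rango biosensor preincubated 5 min with compound (room temperature, PBS with DTT, Tween-20, BSA). No-importin wells as positive control.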
* = called active by the depositor; u = inconclusive; x = no result shown; [ ] = another dose, or the depositor's remark. Hits are enriched below; roughly 0.66% of the tested compounds scored in any of these assays. Unless noted, the call rests on the fitted dose curve. Potency means the concentration at half of the fitted maximal effect.

SMILES	gsp ag	Rango dissoc inh	gsp antag	Rango-impB inh
Nc1nonc1-n1nnc(C(=O)N/N=C/c2ccc(F)cc2)c1-c1ccc2c(c1)OCO2	30.7%	-5.7%	-0.4%	-1.3%
CN1C(=O)c2ccc(NC(=O)c3cccc4ccccc34)cc2C1=O	22.7%	17.5%	-3.7%	-3.9%
COc1cc2c(cc1NC(=O)C(C)Sc1ccc(NC(C)=O)cc1)oc1ccccc12 (stereo not drawn)	u	7.7%	20µM*	1.7%
COc1cc(CCC(=O)Nc2ccc(Cl)c(C(F)(F)F)c2)cc(OC)c1OC	u	u	-27.9%	3.2%
O=C(O)c1cccc(-n2cccc2C=C2C(=O)c3ccccc3C2=O)c1	-15.7%[15.4 µM]	-15.9%	35.5µM*	u
Cc1ccc(C(=O)Nc2ccc3c(c2)C(=O)N(C)C3=O)c(C)c1	35.5µM*	-4.6%	7.8%	-3.8%
O=C(N/N=C/c1sc(N2CCOCC2)nc1-c1ccccc1)c1ccccc1O	9.1%	u	39.8µM*	u
CO/N=C/c1ccc(N2CCN(C(=O)c3cccc(C(F)(F)F)c3)CC2)c([N+](=O)[O-])c1	-2.1%	2.8%	u	1.3%
COc1ccc(/C=N/NC(=O)c2nnn(-c3nonc3N)c2-c2cccs2)cc1OC	18.4%	1.8%	-13.4%	u
O=C1C(=Cc2cccn2-c2ccccc2)C(=O)c2ccccc21	9.5%[15.4 µM]	u	4.6%	u
Cc1noc(C)c1NC(=O)N(C)C[C@@H]1Oc2ncc(Br)cc2C(=O)N([C@@H](C)CO)C[C@H]1C	-109.5%	x	x	x
CCn1c(SCC(=O)Nc2sccc2C(N)=O)nnc1C1CC1	5.0%	-9.7%	50.1µM*	-0.3%
O=C1OCCC1=COCCCCCCOC=C1CCOC1=O	5.0%	x	x	x
Nc1nonc1-n1nnc(C(=O)N/N=C/c2cccnc2)c1-c1cccs1	-40.9%	-8.0%	0.9%	-3.4%
O=C(c1ccc(CS(=O)Cc2ccccc2Cl)o1)N1CCN(c2cccc(Cl)c2)CC1 (stereo not drawn)	-0.5%	-11.6%	31.6µM*	-0.1%
CC1(C)CC(=O)C2=C(C1)OC(N)=C(C#N)C2c1cc2c(cc1[N+](=O)[O-])OCO2 (stereo not drawn)	-15.0%[15.4 µM]	16.4µM*	u	u
COc1cc(-c2cc3nc4ccccc4n3c(N)c2C#N)cc(OC)c1OC	28.2µM*	-2.2%	12.5%	u
CO/N=C/c1ccc(N2CCN(C(=O)c3ccc(F)cc3)CC2)c([N+](=O)[O-])c1	24.6%	16.2%	35.5µM*	7.2%
O=[N+]([O-])c1ccc(N/N=C/c2sc(N3CCOCC3)nc2-c2ccccc2)c(S(=O)(=O)Nc2ccccc2Cl)c1	-106.6%	u	3.98µM*	u
CN(C)S(=O)(=O)c1ccc(-c2csc(N/N=C/c3ccco3)n2)cc1	-20.0%[15.4 µM]	21.5%	31.6µM*	1.5%
CCn1c(C)nc2cc(S(=O)(=O)N3CCCCC3)ccc21	-23.8%	8.9%	-15.8%	6.4%
Cc1nc(Cc2nnc(SCC(=O)N3c4ccccc4NC(=O)C3(C)C)o2)cs1	30.7%	x	x	x
Cc1ccc(/C=N/NC(=O)c2nnn(-c3nonc3N)c2-c2ccc3c(c2)OCO3)s1	37.1%	-0.8%	39.8µM*	-1.0%
Oc1cc2ccccc2cc1-c1n[nH]c(=S)o1	11.7%	-20.0%	28.2µM*	-1.2%
CN(C)S(=O)(=O)c1ccc(-c2csc(N/N=C/c3ccc(O)cc3)n2)cc1	7.0%[15.4 µM]	-6.4%	31.6µM*	3.8%
SMILES	gsp ag	Rango dissoc inh	gsp antag	Rango-impB inh
O=C(O)c1ccc(N=N/C(=N\Nc2ccc(C(=O)O)cc2)c2ccccc2)cc1	-0.9%	12.6%	-4.7%	u
c1ccc(-c2cn3c(n2)CCC3)cc1	1.5%	-4.4%	-2.9%	0.2%
CC(C)NC(=O)C1CCN(C(=O)c2cc3sccc3n2Cc2ccc(F)cc2)CC1	2.1%	12.3%	31.6µM*	-1.4%
O=C(O)c1cccc(-n2cccc2/C=C2/NC(=O)N(c3ccc(Cl)cc3)C2=O)c1	-14.9%[15.4 µM]	16.4µM*	-11.6%	u
O=C(CCn1nnc2ccccc21)Nc1nnc(Cc2ccccc2)s1	u	-5.6%	31.6µM*	-3.3%
COc1ccc(N=C(C)C2=C(O)c3ccccc3C2=O)cc1	6.6%	u	-55.4%	-3.2%
CC(=O)OC1(C)C=Cc2ccccc2C1=NS(=O)(=O)c1ccccc1 (stereo not drawn)	23.2%	x	x	x
O=C(CSCC(=O)Nc1nc(-c2ccc3c(c2)OCO3)cs1)Nc1nccs1	5.9%	0.2%	31.6µM*	2.9%
CCc1cc(=O)oc2cc(OC(C)=O)cc(OC(C)=O)c12	10µM*	11.6µM*	-1.1%	u
Cc1ccc(-c2csc(N/N=C/c3ccco3)n2)cc1	5.0%	-13.6%	-9.5%	1.4%
CCn1c(CN2CCCCC2)nc2cc(S(=O)(=O)N3CCCCC3)ccc21	-2.8%	9.4%	11.2µM*	1.5%
Cc1ccc(S(=O)(=O)N2C[C@H]3n4c(=O)ccc(=O)n4C[C@H](OC(=O)NCc4ccco4)[C@@]3(O)C2)cc1	-84.8%	x	x	x
Cn1c(=O)c2c(nc(SCCN3CCOCC3)n2C)n(C)c1=O	8.91µM*	1.6%	3.3%	-1.8%
CC(=O)Nc1cccc(/C(C)=N/NC(=O)c2cccc(S(=O)(=O)N3CCCC3)c2)c1	-29.8%	x	x	x
COc1ccc2nc(Cl)c(C=O)c(N3CCOCC3)c2c1	5.4%	x	x	x
CC(=O)NC(=Cc1ccccc1)C(=O)N1CCCC1C(=O)O (stereo not drawn)	22.0%	x	x	x
CC1(C)CC(C(CC(=O)N2CCCC2)Cc2ccccc2)CCO1 (stereo not drawn)	-22.0%	-9.2%	50.1µM*	u
COc1cc(/C=N/NC(=O)c2nnn(-c3nonc3N)c2-c2cccs2)ccc1O	1.9%	16.6%	22.4µM*	-4.4%
O=C(c1ccc(CNS(=O)(=O)c2ccc(F)cc2)cc1)N1CCCCCC1	-1.2%	x	x	x
COc1cc2c(cc1NC(=O)CSc1nccn1C)oc1ccccc12	1.8%	-3.2%	28.2µM*	-0.5%
O=C(CC(c1ccccc1)c1ccccc1O)NCc1ccco1 (stereo not drawn)	-37.6%	0.3%	-4.6%	7.3%
CN1/C(=C\C(=O)COc2ccc3c(c2)OCO3)C(C)(C)c2ccccc21	-3.5%	-19.2%	39.8µM*	3.4%
Cc1ccc(C(=O)Nc2nc(=O)n(C)s2)cc1	-21.8%	3.0%	22.4µM*	1.8%
Cc1oc2c(c1C(=O)c1ccc(Cl)cc1)C(=O)C(=O)c1ccccc1-2	-29.0%	1.1%	56.2µM*	-0.8%
Cc1ccc(NC(=O)c2cccc(S(=O)(=O)Nc3c(C)n(C)n(-c4ccccc4)c3=O)c2)cc1C	u	-4.4%	-31.7%	-2.5%
